According to PubChem BioAssay:

What follows are compounds tested against Focal adhesion kinase 1 (Homo sapiens) (UniProt Q05397) (assay: small-molecule microarray binders of FAK, primary screen, biochemical, 635/667 nm fluorescence, BSA, DTT (AID 1130;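 note: composite of spot emission at 667 nm and signal to noise over triplicate slides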)). Conditions: PTK2 binding, 635 nm fluorescence, higher = more signal.
Focal adhesion kinase 1 (Homo sapiens), sequence (Q05397 whole entry, looked up): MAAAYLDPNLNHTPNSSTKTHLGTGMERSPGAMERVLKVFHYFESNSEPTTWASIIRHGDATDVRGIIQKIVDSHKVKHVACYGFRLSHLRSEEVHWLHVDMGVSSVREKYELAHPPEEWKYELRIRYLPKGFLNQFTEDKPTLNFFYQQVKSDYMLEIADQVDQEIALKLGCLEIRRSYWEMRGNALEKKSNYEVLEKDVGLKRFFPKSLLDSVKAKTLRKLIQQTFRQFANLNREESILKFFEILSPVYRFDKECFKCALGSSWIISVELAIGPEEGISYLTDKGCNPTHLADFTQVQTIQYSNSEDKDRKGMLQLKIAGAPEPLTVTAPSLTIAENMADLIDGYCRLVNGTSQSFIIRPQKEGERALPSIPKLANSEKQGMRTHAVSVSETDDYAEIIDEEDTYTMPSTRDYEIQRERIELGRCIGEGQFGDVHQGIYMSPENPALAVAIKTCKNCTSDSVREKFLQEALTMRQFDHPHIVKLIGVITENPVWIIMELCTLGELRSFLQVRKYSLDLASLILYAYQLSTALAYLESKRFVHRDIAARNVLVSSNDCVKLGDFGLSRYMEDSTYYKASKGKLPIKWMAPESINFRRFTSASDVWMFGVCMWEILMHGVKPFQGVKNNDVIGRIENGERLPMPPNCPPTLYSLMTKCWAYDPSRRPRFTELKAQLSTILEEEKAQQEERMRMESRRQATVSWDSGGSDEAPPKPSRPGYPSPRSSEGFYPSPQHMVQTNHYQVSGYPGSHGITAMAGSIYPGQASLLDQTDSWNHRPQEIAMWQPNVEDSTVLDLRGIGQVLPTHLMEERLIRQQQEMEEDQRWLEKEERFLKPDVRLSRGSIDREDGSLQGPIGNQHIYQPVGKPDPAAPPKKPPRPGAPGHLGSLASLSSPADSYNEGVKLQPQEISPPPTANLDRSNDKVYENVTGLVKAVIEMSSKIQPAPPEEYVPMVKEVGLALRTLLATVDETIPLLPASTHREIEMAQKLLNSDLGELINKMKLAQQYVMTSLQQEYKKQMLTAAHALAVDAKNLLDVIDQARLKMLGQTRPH

| SMILES | composite z-score |
| --- | --- |
| CON=C(C)CCN1CCCCc2nc(C)c(C)cc21 | 0.145 |
| CCOC(=O)[C@H](Cc1ccccc1)NC(=O)CCC1CC(OC(=O)NCc2cccc3ccccc23)CC2(CCCC(COC(=O)NCC3CCCCC3)O2)O1 (stereo partly drawn) | 0.289 |
| CO[C@H]1COC(=O)CCC[C@H](C)[C@@H](OC)COC(=O)CC=C[C@@H]1C | -0.246 |
| C[C@H]1C=CCC(=O)OC[C@H](C)C(=O)N2CCC[C@H]2C(=O)OC1 | -0.943 |
| CC(=O)OC[C@H]1O[C@H](CCON=C(C)C)C=C[C@@H]1OC(C)=O | 0.115 |
| CC(C)[C@@H](OCc1ccccc1)[C@H](C)C=NO[C@@H](C)c1cn([C@H](CO)Cc2ccccc2)nn1 | -0.0232 |
| O=C1C2=CC[C@H]3C(=O)N(C4CCCCC4)C(=O)[C@H]3[C@H]2[C@H](O)[C@@H]2O[C@H]12 | -0.504 |
| CC(C)(C)N1C(=O)[C@H]2[C@H]3[C@H](O)[C@H](O)CC(=NNC(=O)OCc4ccccc4)[C@H]3CC[C@H]2C1=O | 0.0507 |
| CC(C)(C)N1C(=O)[C@H]2[C@H]3[C@H](O)[C@H](O)CC(=NNC(=O)OCc4ccccc4)[C@@H]3CC[C@H]2C1=O | 0.32 |
| O=C1C2=CC[C@H]3C(=O)N(C[C@@H]4CCCO4)C(=O)[C@H]3[C@H]2[C@H](O)[C@@H]2O[C@H]12 | 0.146 |
| CO[C@@H]1C=CCC(=O)N[C@@H](C)C(=O)OC[C@@H](NS(=O)(=O)c2ccc(C)cc2)[C@H](C)C=CCC(=O)OC[C@H]1C | -0.0987 |
| C[C@@H]1CC[C@@H](C(=O)O)N[C@H]1c1cccc(N2CCOCC2)c1 | 0.455 |
| CO[C@@H]1COC(=O)[C@@H]2CCCN2C(=O)[C@@H](C)COC(=O)CCC[C@H]1C | 0.154 |
| O=C1[C@H]2[C@H]3[C@H](O)[C@H](O)CC(=NOC[C@@H](O)COCc4ccco4)[C@@H]3CC[C@H]2C(=O)N1C1CCCCC1 | -0.569 |
| CC(CCC(=O)OC[C@H]1O[C@H](C#Cc2ccccc2)C=C[C@@H]1Oc1ccc(C)cc1)=NO[C@H](C)c1cn([C@@H]2COC[C@H]2O)nn1 | 0.0652 |
| C[C@H]1CC[C@H]2C(=O)N[C@H](Cc3ccccc3)C(=O)N2[C@@H]1c1ccccc1 | 0.128 |
| CC(=O)OC[C@H]1O[C@H](CC=NO[C@H](C)c2cn([C@@H]3COC[C@H]3O)nn2)C=C[C@@H]1OC(C)=O | -0.0621 |

| SMILES | composite z-score |
| --- | --- |
| O=C1CCCC=C1C(O)COCc1ccccc1 (stereo not drawn) | 0.0944 |
| COc1ccc(COC(=O)NN=C2C[C@@H](O)[C@@H](O)[C@@H]3[C@@H]4C(=O)N(C5CCCCC5)C(=O)[C@@H]4CC[C@@H]23)cc1 | 0.0581 |
| COC(=O)CC=C[C@@H](C)[C@@H](C=NOC[C@@H](O)COCc1ccco1)OC | -0.354 |
| O=C1[C@H]2[C@H]3[C@H](O)[C@H](O)CC(=NO[C@@H]4O[C@H](CO)[C@@H](O)[C@H](O)[C@H]4O)[C@@H]3CC[C@H]2C(=O)N1C[C@@H]1CCCO1 | 0.142 |
| O=C1[C@H]2[C@H]3[C@H](O)[C@H](O)CC(=NOC[C@@H](O)COCc4ccco4)[C@@H]3CC[C@H]2C(=O)N1Cc1ccccc1 | 0.728 |
| CCOC(=O)[C@H](Cc1ccccc1)NC(=O)CCC1CC(OC(=O)NCCc2ccc(F)cc2)CC2(CCCC(COC(=O)NCc3cccc(C(F)(F)F)c3)O2)O1 (stereo partly drawn) | 0.31 |
| O=C1C=C[C@@H](O)[C@@H]2[C@@H]3C(=O)N(C4CCCCC4)C(=O)[C@@H]3CC[C@@H]12 | 0.431 |
| CCN1C(=O)[C@H]2[C@@H]3C(=CC[C@H]2C1=O)C(=O)[C@H]1O[C@H]1[C@H]3O | -0.204 |
| CCOC(=O)[C@H](Cc1ccccc1)NC(=O)CCC1CC(OC(=O)NCc2ccc3c(c2)OCO3)CC2(CCCC(COC(=O)NCCOc3ccccc3)O2)O1 (stereo partly drawn) | -0.0176 |
| CCN1C(=O)[C@H]2[C@H]3[C@H](O)[C@H](O)CC(=NO[C@H](C)c4cn([C@H](CO)Cc5ccccc5)nn4)[C@@H]3CC[C@H]2C1=O | 0.454 |
| COC(OC)[C@@H](C)[C@H](OC)[C@@H](C)[C@H](OC)c1ccccc1 | -0.043 |
| CO[C@@H]1COC(=O)[C@H](CCSC)NC(=O)CC=C[C@@H](C)COC(=O)[C@@H]2CCCN2C(=O)CC=C[C@H]1C | -0.702 |
| CC(C)=NO[C@H](C)c1cn([C@@H]2COC[C@H]2O)nn1 | 0.335 |
| CC(C)=NOC(C)CN1CCCc2nc(C)c(C)cc21 (stereo not drawn) | 0.232 |
| CC#CCOCCC=C1c2ccccc2[C@@H](OC)[C@@H]1C | -0.0029 |
| O=C1[C@H]2[C@H]3[C@H](O)[C@H](O)CC(=NO[C@@H]4O[C@H](CO)[C@@H](O)[C@H](O)[C@H]4O)[C@H]3CC[C@H]2C(=O)N1C[C@@H]1CCCO1 | -0.159 |
